# Laboratory results reported in PubChem BioAssay (Tox21).
# The source made the active and inactive calls. Where a call stands in place of a potency, no number is given. Calls come from the whole dose curve; as a rule, active = well fitted curve in the direction sought with a large enough effect in the repeat runs; inconclusive = weak or mixed curves; inactive = flat fitted curve, though single readings scatter.
# Assay: qHTS assay to test for compound auto fluorescence at 460 nm (blue) in HepG2 cell free culture (AID 720685)
# Details: Cell-free culture medium, blue autofluorescence 405/460 nm; series mostly up to 91.3 µM
# Text: U.S. Tox21 Program National Center for Advancing Translational Sciences [NCATS] NIH Chemical Genomics Center [NCGC] U.S. Environmental Protection Agency [EPA] National Institutes of Environmental Health Sciences [NIEHS] National Toxicology Program [NTP] U.S. Food and Drug Administration [FDA] Tox21 Assay Overview: Compound auto fluorescence often interferes with screening of the compound library against various biological targets and signaling pathways. Some of these compounds may have fluorophoric properties. Such properties may interfere with the assay outputs resulting in false positives and/or negatives. To decrease such complications and ensure the compound activities are relevant in terms of biological response, the Tox21 10K compound library was screened for auto fluorescence. From the fluorophores used as reporter signals in our screening assays, the auto fluorescence equivalencies of compounds against three fluorophores have been evaluated: Triamterene, Fluorescein and Rose Bengal sodium for blue, green and red fluorescence, respectively. The fluorescence intensities were measured using Excitation/Emission wavelengths at 405/460nm, 485/535nm and 540/590nm for blue, green and red labels, respectively. This assay includes the blue fluorescence data.
# Tox21 Assay Protocol Summary: 5 uL of culture medium (MEM containing 10% FBS) per well was dispensed into black wall/clear bottom 1536-well plates using a Multidrop Combi Dispenser (ThermoFisher Scientific, Waltham, MA). After 23 nL compound or DMSO vehicle was transferred into assay plate by a pintool work station (Kalypsys, San Diego, CA), fluorescence intensities in the assay plates were measured by an Envision (PerkinElmer, Shelton, CT) plate reader using three labels for measuring blue, green and red fluorescence at […] 460, 535 and 590nm respectively.
row,Compound,Potency
1,CCOP(=S)(OCC)SCn1c(=O)oc2cc(Cl)ccc21,inactive
2,C=C(C)C#N,inactive
3,N#Cc1cccnc1,inactive
4,CC(C)=CC1C(C(=O)OCc2cccc(Oc3ccccc3)c2)C1(C)C (stereo not given),inactive
5,CC(C)(O)C#N,inactive
6,Clc1cccc(C(Cl)(Cl)Cl)n1,inactive
7,C[N+](C)(C)CC(=O)O,inactive
8,S=c1[nH]c2ccccc2[nH]1,inactive
9,ClCC(Cl)CCl,inactive
10,Cn1c(-c2ccccc2)cc(-c2ccccc2)[n+]1C,inactive
11,CCC[CH2][Sn]([Cl])([Cl])[CH2]CCC,inactive
12,O=C1CCCO1,inactive
13,CC1(C)C(C(=O)OC(C#N)c2cccc(Oc3ccccc3)c2)C1(C)C (stereo not given),inactive
14,O=NN(c1ccccc1)c1ccccc1,inactive
15,CC[n+]1c(-c2ccccc2)c2cc(N)ccc2c2ccc(N)cc21,inactive
16,O=[N+]([O-])/N=C1\NCCN1Cc1ccc(Cl)nc1,inactive
17,[CH3][Sn]([Cl])([Cl])[Cl],inactive
18,Cc1ccc([N+](=O)[O-])cc1,inactive
19,CCOP(=O)(O)OCC (tested in a mixture with another compound),inactive
20,O=NN1CCOCC1,inactive

row,Compound,Potency
1,N#CCCCCC#N,inactive
2,CCOS(=O)(=O)OCC,inactive
3,Cc1ccc(N=CN(C)C=Nc2ccc(C)cc2C)c(C)c1,inactive
4,CCCCSP(=O)(SCCCC)SCCCC,inactive
5,CCOP(=O)(OCC)OCC,inactive
6,CN(C)c1nc(=O)n(C2CCCCC2)c(=O)n1C,inactive
7,CC1CC(=O)O1 (stereo not given),inactive
8,CCCCCCCCCc1ccc(O)cc1,inactive
9,CCCCCCCCCCCCCl,inactive
10,OCCOCCO,inactive
11,Clc1ccccc1-c1nnc(-c2ccccc2Cl)nn1,inactive
12,CC(C)Nc1ccc(Nc2ccccc2)cc1,inactive
13,CCOP(=S)(OCC)SCSC(C)(C)C,inactive
14,CC(C)(O)C(=O)Nc1ccc([N+](=O)[O-])c(C(F)(F)F)c1,inactive
15,C[C@]12CC[C@H]3[C@@H](CCC4=CC(=O)CC[C@@H]43)[C@@H]1CC[C@@H]2O,inactive
16,CCCCCCCCCC(CC)c1ccc(S(=O)(=O)O)cc1 (stereo not given),inactive
17,CCOC(=O)c1ccccc1N,inactive
18,ClC(Cl)(Cl)c1ccccc1,inactive
19,CS(=O)(=O)NC(=O)c1cc(Oc2ccc(C(F)(F)F)cc2Cl)ccc1[N+](=O)[O-],inactive
20,CC(C)Nc1nc(Cl)nc(NC(C)C)n1,inactive
